# In PMC4336329 (PLoS ONE, 2015):
# Screen size: about 310,000 compounds; about 14,000 (4.5%) showed an effect of 50% or more. Effects have a minus sign here. The entries come from a sample that favours strong results as a whole.
# Biological target: human ether-à-go-go-related gene (hERG) potassium channel (human, UniProt Q12809)
# Experiment: primary screen, population patch clamp on CHO cells stably expressing hERG; higher = less effect of the substance
# 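Note: peak tail current of the secondary pulse compared with the same well before compound.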
# Sequence of human ether-à-go-go-related gene (hERG) potassium channel (Q12809 whole entry, looked up): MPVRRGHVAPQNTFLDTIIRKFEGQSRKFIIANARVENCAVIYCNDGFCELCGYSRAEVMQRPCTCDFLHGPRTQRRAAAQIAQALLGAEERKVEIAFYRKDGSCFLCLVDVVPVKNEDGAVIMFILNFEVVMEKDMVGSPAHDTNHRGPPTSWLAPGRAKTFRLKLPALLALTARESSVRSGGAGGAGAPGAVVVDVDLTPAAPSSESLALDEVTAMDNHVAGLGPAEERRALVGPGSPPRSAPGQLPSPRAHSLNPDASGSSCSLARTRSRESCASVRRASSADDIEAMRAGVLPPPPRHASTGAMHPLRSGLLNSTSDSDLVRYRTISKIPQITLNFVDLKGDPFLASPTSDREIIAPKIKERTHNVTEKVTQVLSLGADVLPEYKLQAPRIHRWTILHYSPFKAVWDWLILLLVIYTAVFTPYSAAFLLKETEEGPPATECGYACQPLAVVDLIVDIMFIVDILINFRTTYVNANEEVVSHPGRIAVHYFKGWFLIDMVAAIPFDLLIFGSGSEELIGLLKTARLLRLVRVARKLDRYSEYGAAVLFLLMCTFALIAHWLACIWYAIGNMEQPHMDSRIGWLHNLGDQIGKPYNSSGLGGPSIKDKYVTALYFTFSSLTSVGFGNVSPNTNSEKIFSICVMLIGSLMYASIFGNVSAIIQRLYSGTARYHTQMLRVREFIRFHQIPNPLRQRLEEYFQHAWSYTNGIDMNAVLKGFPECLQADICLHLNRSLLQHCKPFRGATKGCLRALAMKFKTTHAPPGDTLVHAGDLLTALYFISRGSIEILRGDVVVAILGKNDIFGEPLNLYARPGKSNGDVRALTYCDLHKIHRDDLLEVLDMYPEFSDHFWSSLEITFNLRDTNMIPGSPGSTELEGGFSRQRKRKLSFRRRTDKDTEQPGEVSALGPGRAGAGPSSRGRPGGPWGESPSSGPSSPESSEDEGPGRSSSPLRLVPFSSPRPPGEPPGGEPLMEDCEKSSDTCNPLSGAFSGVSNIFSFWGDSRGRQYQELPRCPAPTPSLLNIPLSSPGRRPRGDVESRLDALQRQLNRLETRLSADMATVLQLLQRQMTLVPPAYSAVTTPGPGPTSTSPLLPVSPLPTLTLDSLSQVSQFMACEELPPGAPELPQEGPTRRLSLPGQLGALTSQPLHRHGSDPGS
row,SMILES,"hERG current change (%, negative = inhibition) at 10uM [%]"
1,O=C(c1ccco1)N1CCN(c2ncnc3scc(-c4ccccc4)c23)CC1,-64.5
2,COc1cccc(-c2nn(-c3ccccc3)cc2/C=C(\C#N)C(=O)NCCCn2ccnc2)c1,-38.8
3,Cc1sc2ncnc(N/N=C/c3ccccc3O)c2c1C,-1.58
4,OCCCc1nc2n(n1)C(c1ccccc1)C=C(c1ccc(F)cc1)N2 (stereo not shown),-12.8
5,CCc1nnc(NC(=O)c2ccc3c(c2)C(=O)N(C(C)(C)C)C3=O)s1,7.02
6,CCn1c(SCC(=O)c2c[nH]c3ccccc23)nc2cc(S(=O)(=O)N3CCOCC3)ccc21,9.49
7,CCNC(=O)N1CCC(n2nccc2NC(=O)CCOc2ccccc2)CC1,9.99
8,COc1cccc(CC(=O)N2CCC(n3nccc3NC(=O)C3CCOC3)CC2)c1 (stereo not shown),21.7
9,CC(C)C(NS(=O)(=O)c1cccs1)C(=O)NCc1ccc2c(c1)OCO2 (stereo not shown),-12
10,O=C(NCC1CC1)c1cc(-c2ccccc2)nn1CC1CC(c2cccc([N+](=O)[O-])c2)=NO1 (stereo not shown),-60.8
11,Cc1occc1C(=O)N1CCN(S(C)(=O)=O)CC1,7.58
12,COC(=O)c1cc2ccsc2n1Cc1nc(-c2ccc(Cl)cc2)oc1C,7.33
13,Cc1ccccc1CSc1nccn1-c1ccccc1,-8.94
14,CC(C)=CCC(C)(C)C1OCCN1C(=O)c1ccccc1 (stereo not shown),-18.7
15,Cc1ccccc1C(=O)NC1CC2CCCC(C1)N2Cc1ccccc1 (stereo not shown),-25
16,COc1ccc(CNC(=O)c2ccc(CS(=O)Cc3ccc(Cl)cc3)o2)cc1 (stereo not shown),-84.6
17,O=c1c2ccccc2nc(N2CCCC2)n1-c1ccccc1,10.7
18,O=C(N/N=C/c1cc([N+](=O)[O-])ccc1O)C1C2CCCCC21 (stereo not shown),3.28
19,COc1ccccc1NC(=O)CCc1c(C)nc2c(-c3ccc(F)cc3)c(C)nn2c1C,-20.3
20,Cc1cc(C)nc(N/N=C/c2cn[nH]c2-c2ccccc2)n1,-6.34
21,COc1ccc(-n2ncc3c2CC(C)(C)CC3NC(=O)CN2CCOC2=O)cc1 (stereo not shown),-32.9
22,COc1ccc(CN2CCN(C3CCOCC3)CC2CCO)c(C)c1C (stereo not shown),-12.4
23,CCc1ccc(OCC(=O)NC(=S)Nc2ccc(S(=O)(=O)NC3CCCCC3)cc2)cc1,19.9
24,c1ccc(-c2nc(NCc3ccco3)c3ccccc3n2)nc1,-62.9
25,CN(Cc1ccccc1)c1cc(Cl)nc(N)n1,-1.61
